Screening data as filed in PubChem.
Hits are enriched below; roughly 7.3% of the tested compounds scored in any of these assays.
Rab9 promoter act: activates the Rab9 promoter; Huh7 Rab9 promoter-luciferase reporter, luminescence, 24 h; Potency, µM (series often up to 9.22 µM), most hits filed as activators; hit rate 2.8% among 320,000; AID 485297; note: nearly all actives have a fitted effect of over 60% in size
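Cell-based reporter: Huh7 stable for Rab9 promoter-driven luciferase, plated in reduced-serum medium with 10% FBS at 1500 cells/well, compound-treated 24 h at 37 °C, luminescence read after 10 min reagent.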
SMN2 splice enh: enhancers of SMN2 splice variant expression | Potency, µM (titrated, usually from 46.1 µM), usual class: activators | HEK293 SMN2-luciferase splicing reporter, luminescence, 30-36 h | AID 1458 | hit rate 2.8% among 210,000; note: nearly all actives have a fitted effect of over 55% in size
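qHTS luciferase splicing reporter: luminescence rises when SMN2 exon 7 is included in transfected HEK293 cells. Compound exposure lasted 30-36 h at 37C, with 4.5 mM final sodium butyrate as control, followed by a ONE-Glo read.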
FLuc modulator: firefly luciferase modulation, counter-screen for miR-21 project | P08659 | purified FLuc, Km substrates, luminescence inhibition | Potency, µM (series often up to 57.5 µM), hits mostly inhibitors | hit rate 6.9% among 360,000; note: nearly all actives have a fitted effect of over 55% in size
Target sequence (P08659 whole entry, looked up): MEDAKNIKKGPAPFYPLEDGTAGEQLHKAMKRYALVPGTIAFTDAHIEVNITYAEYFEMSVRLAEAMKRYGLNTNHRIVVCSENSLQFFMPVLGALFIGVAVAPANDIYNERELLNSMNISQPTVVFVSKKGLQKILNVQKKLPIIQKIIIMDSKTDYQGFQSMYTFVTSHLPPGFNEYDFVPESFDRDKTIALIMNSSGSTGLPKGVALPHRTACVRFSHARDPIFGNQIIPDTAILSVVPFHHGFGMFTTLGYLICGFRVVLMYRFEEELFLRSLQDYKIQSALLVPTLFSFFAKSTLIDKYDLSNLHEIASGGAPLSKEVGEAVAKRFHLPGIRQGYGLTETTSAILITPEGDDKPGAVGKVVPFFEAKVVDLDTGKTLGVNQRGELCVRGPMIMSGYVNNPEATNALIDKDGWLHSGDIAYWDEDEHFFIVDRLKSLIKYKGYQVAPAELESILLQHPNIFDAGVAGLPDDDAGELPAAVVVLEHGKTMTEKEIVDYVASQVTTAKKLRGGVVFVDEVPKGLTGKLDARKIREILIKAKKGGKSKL
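Purified P. pyralis luciferase (10nM final) with 10uM D-luciferin and 10uM ATP (Km levels) in 50mM Tris acetate pH 7.5, 10mM Mg acetate, 0.01% Tween-20, 0.05% BSA; qHTS 6-point titration, ~60 µM downward; luminescence read.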
ELG1 genotoxic: inducers of genotoxicity in HEK293T ELG1-luciferase cells. HEK293T ELG1-luciferase reporter, luminescence, 16 h. Potency, µM (doses to about 46 µM), hits mostly activators. hit rate 1.3% among 330,000; note: nearly all actives have a fitted effect of over 60% in size
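Cells (2,000/well) expressing the ELG1-luciferase fusion are dosed by pin tool and kept 16 hr at 37 °C, 5% CO2. Signal comes from ONE-Glo luciferase reagent after 30 min at room temperature.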
uPA generation: blocks generation of uPA at the cell surface | cell surface uPA generation assay, qHTS | Potency, µM (series often up to 38.3 µM), usual class: inhibitors | hit rate 0.31% among 330,000 | AID 540303; active = well fitted inhibition curve with a large enough effect; inconclusive = small, poorly fitted or top-dose-only effect; inactive = no such curve, though single readings can be large or run the other way; tested in mouse RAW 264.7 cells; note: nearly all actives have a fitted effect of over 55% in size
NPC1 prom act: activators of NPC1 promoter; hit rate 2.4% among 320,000; Potency, µM (top dose mostly 9.22 µM), actives largely listed as activators; Huh7 NPC1 promoter luciferase reporter, 24 h; note: nearly all actives have a fitted effect of over 60% in size
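In 1536-well qHTS, Huh7 cells harboring an NPC1 promoter–luciferase construct received compound for 24 h; activation was quantified by luminescence following luciferase reagent addition.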
Hits are given with their value; – = inactive; ? = inconclusive; · = no result given. Unless noted, calls come from the whole dose curve; as a rule, active = well fitted curve in the direction sought with a large enough effect; inconclusive = small, poorly fitted or top-dose-only effect, or another doubt; inactive = no such curve, though single readings can be large; an effect the other way counts as inactive or inconclusive.

SMILES	Rab9 promoter act	SMN2 splice enh	FLuc modulator	ELG1 genotoxic	uPA generation	NPC1 prom act
COC(=O)Cc1c(OC)ccn(CCc2c[nH]c3ccccc23)c1=O	3.2µM	11µM	17µM	?	–	?
COc1ccc2c(c1)CC/C2=N\OC(=O)c1cccc(C)c1	?	–	1.5µM	?	–	3.5µM
COc1ccc(S(=O)(=O)n2nc(C)c(S(=O)(=O)N3CCCCC3)c2C)cc1	·	·	–	·	·	·
CC(=O)Nc1c(O)nc(SCC(=O)Nc2ccc(C(C)=O)cc2)[nH]c1=O	?	?	?	9.2µM	–	?
O=C(CSc1nnc(NC(=O)c2ccccc2F)s1)NC1CC1	?	·	15µM	–	–	?
CCOC(=O)c1c(C)nc(C)c(C(=O)OCC)c1-c1cccc(N)c1	–	22µM	–	–	–	–
Cc1cc(C)n(-c2nnc(NC34CC5CC(CC(C5)C3)C4)nn2)n1	3.5µM	11µM	2.4µM	?	–	2µM
Cc1ccc(-n2nc3ccc(NC(=O)C(C)C)cc3n2)cc1	0.35µM	2.2µM	0.95µM	1.2µM	–	0.35µM
Cc1cccc(-n2ncc3c(N4CCC5(CC4)OCCO5)ncnc32)c1	2.51µM	·	6.75µM	?	–	2.82µM
CCOc1ccc(Nc2nc(-c3cccc(Cl)c3)c3c(n2)-c2ccccc2OC3)cc1	·	·	12µM	·	·	·
CC(C(=O)Nc1ccc2c(c1)OCCO2)n1nnc(-c2ccccc2)n1 (centres undefined)	–	–	–	–	–	–
O=C(Nc1cnn(C23CC4CC(CC(C4)C2)C3)c1)c1cc(-c2ccccc2)on1	–	–	–	–	–	–
Cc1cc(C(=O)N/N=C/c2c[nH]c3ccccc23)cs1	–	?	15.1µM	–	–	–
CCC(C)NC(=O)c1ccc2c(c1)N=C(C)c1cc(C)ccc1S2 (centres undefined)	·	–	–	·	·	·
COc1ccccc1N(CC(=O)NC(C)C)S(=O)(=O)c1cccs1	–	–	–	–	–	–
CCOc1ccc2nc3sc(C(=O)N4CCOCC4)c(N)c3cc2c1	0.56µM	1.3µM	1.5µM	–	–	0.56µM
NC(=O)N/N=C/c1ccccc1OC(=O)c1cc2ccccc2oc1=O	–	·	?	?	–	–
O=C(N/N=C\c1cn[nH]c1-c1ccccc1)c1cccs1	–	–	23.9µM	–	–	–
CCN(CC)c1ccc2cc(-c3nc(-c4cc5ccccc5oc4=O)cs3)c(=O)oc2c1	·	·	·	·	–	·
Cn1c(SCC(=O)Nc2ccc(C(N)=O)cc2)nnc1-c1cccs1	–	·	–	–	–	–
O=C(Nn1cnnc1)c1cc2c(s1)CCCCC2	–	?	6.7µM	?	–	–
CCC(C)n1c(=N)c(C(=O)NCc2ccccc2)cc2c(=O)n3cc(C)ccc3nc21 (centres undefined)	·	–	–	·	·	·
O=c1c2cccnc2[nH]c(=S)n1CCCN1CCN(c2ccc(F)cc2)CC1	–	7.9µM	–	–	–	–
O=C(N/N=C/c1cccs1)c1n[nH]c2c1CCCC2	0.1µM	·	0.85µM	?	?	?
Cc1nnc(NC(=O)CSc2n[nH]c(-c3ccccc3C)n2)s1	–	·	–	–	–	–
SMILES	Rab9 promoter act	SMN2 splice enh	FLuc modulator	ELG1 genotoxic	uPA generation	NPC1 prom act
CN(C)S(=O)(=O)c1ccc(NC(=O)CN2CCCc3ccccc32)cc1	–	–	–	–	–	–
COc1ccccc1/C=N/NC(=O)c1ccc(Br)cc1	–	–	13µM	–	–	–
O=C(Nc1ccccc1)c1cc2ccc3ccccc3c2s1	?	·	5.4µM	?	–	?
CCOc1ccc(NC(=O)c2csc3c2CCCC3)cc1	3.55µM	11.2µM	2.69µM	?	?	2.24µM
CC(C)COC(=O)c1ccc2c(c1O)C(=O)c1ccccc1C2=O	3.16µM	?	1.35µM	1.3µM	–	2µM
Cc1ccc(C(=O)NC2=NC(c3ccc(C)cc3)CC(=O)N2)cc1 (centres undefined)	·	·	–	·	·	·
N#Cc1cnc2sc3ccccc3n2c1=N	?	–	24µM	14µM	–	–
Cc1ccccc1NC(=O)CSC1=Nc2ccccc2C2=NC(Cc3ccccc3)C(=O)N12 (centres undefined)	·	·	–	·	·	·
CC(C)C1C(=O)Nc2ccc(S(=O)(=O)NCc3ccc(Cl)cc3)cc21 (centres undefined)	·	·	–	·	·	·
COC(=O)CS(=O)(=O)c1cccc2cccnc12	–	–	–	–	–	–
Cc1cc(=O)[nH]c2nnc(SCc3ccc(Cl)c(Cl)c3)n12	·	·	–	·	·	·
Cc1cc(C(=O)CN2C(=O)C(=O)N(CC(C)C)C2=O)c(C)n1-c1ccccc1F	–	–	17µM	–	–	–
Cc1ccc(/C=N/Nc2nc(Cl)c(Cl)cc2Cl)s1	?	?	6µM	?	–	?
COc1ccc(/C=C\C(=O)c2c(O)ccc3c(C)cc(=O)oc23)cc1	–	–	–	–	–	–
CCn1nnc(NC(=O)c2ccc(C(C)(C)C)cc2)n1	1.3µM	·	3.4µM	?	–	2.2µM
CSc1ncccc1C(=O)Nc1nc2ccc(S(C)(=O)=O)cc2s1	–	–	21µM	–	–	–
CCOc1ccc(/C=N/NC(=O)c2ccc(CSc3nc4ccccc4[nH]3)cc2)cc1	–	–	6.7µM	–	?	–
N#Cc1ccc(CN2CCN(C(=O)CC(NC(=O)c3ccccc3)c3ccccc3)CC2)cc1 (centres undefined)	–	·	–	–	–	–
CC1CCC(NC(=O)Nc2cccs2)CC1 (centres undefined)	?	–	15µM	?	–	–
COCCCNC(=O)c1ccc2c3c(onc13)-c1ccccc1C2=O	0.71µM	·	6µM	–	–	3.2µM
Cc1ccc(-n2c(SCC(=O)Nc3c(C)cccc3C)nc(O)c(C)c2=O)cc1	·	–	–	·	·	·
CC(C)CN1CC[C@@]2(CCCN(C(=O)c3cc(C(F)(F)F)cc(C(F)(F)F)c3)C2)C1	·	–	·	·	·	·
COc1ccc(NCC(=O)N/N=C/c2ccc3c(c2)OCCO3)cc1	–	?	19µM	–	–	–
CCNc1ncc2nc(-c3ccc(F)cc3)c(=O)n(CCC#N)c2n1	·	–	·	·	·	·
O=C(CSc1nc2ccccc2[nH]1)NCc1ccccc1	–	·	–	–	–	–
SMILES	Rab9 promoter act	SMN2 splice enh	FLuc modulator	ELG1 genotoxic	uPA generation	NPC1 prom act
CC(C)Oc1ccc(CNC(=O)c2ccc(NC(=O)c3nsc4ccccc34)cc2)cc1	·	·	7.6µM	·	·	·
CCOC(=O)c1csc(N)n1	2.8µM	·	0.85µM	?	–	?
C/C(=N\NC(=O)c1cccc(Br)c1)c1cccc(NC(=O)c2ccc(C)o2)c1	–	–	17µM	–	–	–
COc1ccc(-c2nn(-c3ccccc3)cc2/C=N/n2cnnc2)cc1OC	–	?	19µM	–	–	–
Cc1ccc(SCC(=O)Nc2ccc(N3CCN(C)CC3)c(F)c2)cc1	?	–	15µM	?	–	?
CC(=O)Nc1ccc(NC(=O)CN2C(=O)CN(C)C(=O)c3ccccc32)cc1	·	·	–	·	·	·
COc1ccc(S(=O)(=O)Nc2cccc(-c3ccc(N4CCCCCC4)nn3)c2)c(OC)c1	?	·	8.5µM	?	–	?
Cc1ccc(N2C(=O)CC(Cc3cc(C)cc(C)c3)C2=O)cc1 (centres undefined)	–	–	–	–	–	–
Cc1cccc(OCCSc2nc3ccc(NC(=O)COc4ccccc4F)cc3s2)c1	·	·	–	·	·	·
CC(=O)c1cccc(NC(=O)CC2SC(N3CCCCC3)=NC2=O)c1 (centres undefined)	–	–	–	–	–	–
